# For part of these data: Potency and affinity values are given separately.
# Key:
# Parameters in all cases: scale not given: direction of the effect not stated beside the values
# [1] = molecular target: Protein translocase subunit SecA (Escherichia coli (strain K12)) (UniProt P10408); test: Assay to Identify E. coli SecA ATPase Inhibitors; type: functional; details: 30 µM
# [2] = molecular target: T1, Ubiquitin-activating enzyme e1, putative (Leishmania donovani (strain BPK282A1)) (UniProt E9BSI1); test: Leishmania donovani Ubiquitin Activating Enzyme (LdE1); type: functional; details: 30 µM
# T1 sequence (whole entry): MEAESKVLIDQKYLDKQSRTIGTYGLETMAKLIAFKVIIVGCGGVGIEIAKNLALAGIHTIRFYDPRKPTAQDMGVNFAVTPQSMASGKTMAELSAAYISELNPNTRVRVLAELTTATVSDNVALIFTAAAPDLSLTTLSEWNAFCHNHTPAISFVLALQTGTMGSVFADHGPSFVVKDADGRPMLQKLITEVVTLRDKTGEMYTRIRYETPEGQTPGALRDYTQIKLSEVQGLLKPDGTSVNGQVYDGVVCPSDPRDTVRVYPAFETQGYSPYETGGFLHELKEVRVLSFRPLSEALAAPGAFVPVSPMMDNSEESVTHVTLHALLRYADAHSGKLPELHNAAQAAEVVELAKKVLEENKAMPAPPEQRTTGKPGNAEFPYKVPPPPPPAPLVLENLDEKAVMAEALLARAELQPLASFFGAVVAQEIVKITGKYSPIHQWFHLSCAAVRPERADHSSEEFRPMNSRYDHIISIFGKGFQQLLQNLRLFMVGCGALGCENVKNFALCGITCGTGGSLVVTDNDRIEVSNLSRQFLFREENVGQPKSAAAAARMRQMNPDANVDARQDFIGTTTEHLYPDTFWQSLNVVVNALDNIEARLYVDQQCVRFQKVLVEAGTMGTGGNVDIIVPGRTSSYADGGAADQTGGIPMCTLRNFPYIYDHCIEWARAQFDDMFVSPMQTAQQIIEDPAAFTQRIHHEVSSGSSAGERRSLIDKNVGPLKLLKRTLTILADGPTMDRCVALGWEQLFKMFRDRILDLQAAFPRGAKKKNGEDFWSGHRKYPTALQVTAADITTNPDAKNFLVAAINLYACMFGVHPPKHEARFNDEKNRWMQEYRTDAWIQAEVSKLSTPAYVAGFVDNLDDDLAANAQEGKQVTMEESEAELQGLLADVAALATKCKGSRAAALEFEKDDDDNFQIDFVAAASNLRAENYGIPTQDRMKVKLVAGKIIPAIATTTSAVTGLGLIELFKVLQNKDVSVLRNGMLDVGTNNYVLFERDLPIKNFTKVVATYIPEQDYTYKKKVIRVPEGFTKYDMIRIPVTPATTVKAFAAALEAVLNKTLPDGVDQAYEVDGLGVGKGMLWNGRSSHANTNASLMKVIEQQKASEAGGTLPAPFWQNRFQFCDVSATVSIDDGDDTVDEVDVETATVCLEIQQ
# [3] = molecular target: T2, Aspartate--tRNA(Asp/Asn) ligase (Mycobacterium tuberculosis (strain ATCC 25618 / H37Rv)) (UniProt P9WFW3); test: Assay for Asp RNA synthetase-1 from Mycobacterium tuberculosis; type: functional; details: 30 µM; also: in the data most compounds retested in dose-response had high values
# T2 sequence (whole entry): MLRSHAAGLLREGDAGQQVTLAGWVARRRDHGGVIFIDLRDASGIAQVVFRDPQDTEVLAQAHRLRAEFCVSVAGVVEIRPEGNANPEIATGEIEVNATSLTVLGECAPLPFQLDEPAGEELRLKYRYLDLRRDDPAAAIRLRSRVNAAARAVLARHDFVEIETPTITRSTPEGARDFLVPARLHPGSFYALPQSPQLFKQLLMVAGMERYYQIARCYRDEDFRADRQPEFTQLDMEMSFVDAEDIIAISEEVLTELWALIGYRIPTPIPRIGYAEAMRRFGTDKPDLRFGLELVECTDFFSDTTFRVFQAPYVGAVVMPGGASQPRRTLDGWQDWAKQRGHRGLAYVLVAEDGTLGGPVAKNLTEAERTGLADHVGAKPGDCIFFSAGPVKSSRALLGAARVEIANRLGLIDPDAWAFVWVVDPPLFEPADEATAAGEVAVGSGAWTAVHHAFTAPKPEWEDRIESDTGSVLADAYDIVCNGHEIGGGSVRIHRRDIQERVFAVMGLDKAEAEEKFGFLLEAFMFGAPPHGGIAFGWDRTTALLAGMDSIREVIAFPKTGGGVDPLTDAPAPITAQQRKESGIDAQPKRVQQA
# [4] = molecular target: AMP-activated protein kinase, AMPK (Homo sapiens) (UniProt P54646+O43741+P54619+Q9UGJ0+Q9Y478+Q13131+Q9UGI9); test: AMP-dependent Kinase enzyme assay. An in vitro enzyme assay that detects ADP turnover that is directly proportional to AMPK activity. This uses naive AMPK that is activated during the assay with MK-8722; type: functional; details: 30 µM
# [5] = molecular target: Sialic acid-binding Ig-like lectin 9 (Homo sapiens) (UniProt Q9Y336); test: Hs-Siglec9 ALPHAscreen SOP 20170721; details: 10 µM
# Sequence of Sialic acid-binding Ig-like lectin 9 (Homo sapiens) (Q9Y336 whole entry): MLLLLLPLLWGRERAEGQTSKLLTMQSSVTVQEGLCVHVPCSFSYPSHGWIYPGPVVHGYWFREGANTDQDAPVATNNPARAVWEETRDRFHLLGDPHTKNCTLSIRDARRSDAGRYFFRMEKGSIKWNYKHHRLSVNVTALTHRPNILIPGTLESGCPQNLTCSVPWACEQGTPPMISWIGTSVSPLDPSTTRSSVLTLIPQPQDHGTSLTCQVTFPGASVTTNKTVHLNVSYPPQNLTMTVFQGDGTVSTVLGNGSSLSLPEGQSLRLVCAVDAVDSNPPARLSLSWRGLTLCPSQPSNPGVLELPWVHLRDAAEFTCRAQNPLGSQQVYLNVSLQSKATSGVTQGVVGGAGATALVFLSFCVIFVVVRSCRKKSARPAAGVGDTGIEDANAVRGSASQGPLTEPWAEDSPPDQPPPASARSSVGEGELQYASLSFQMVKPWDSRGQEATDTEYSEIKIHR
# Trypanosoma cruzi = test: Trypanosoma cruzi phosphomannomutase and mannose-1-phosphate guanylyltransferase assay; type: functional; details: 10 µM
# [6] = molecular target: T3, Arginase-2, mitochondrial (Homo sapiens) (UniProt P78540); test: in vitro enzyme assay to detect the production of urea directly proportional to the activity of Arginase II; type: functional; details: 33.3 µM; also: in the data most compounds retested in dose-response had high values
# T3 sequence (whole entry): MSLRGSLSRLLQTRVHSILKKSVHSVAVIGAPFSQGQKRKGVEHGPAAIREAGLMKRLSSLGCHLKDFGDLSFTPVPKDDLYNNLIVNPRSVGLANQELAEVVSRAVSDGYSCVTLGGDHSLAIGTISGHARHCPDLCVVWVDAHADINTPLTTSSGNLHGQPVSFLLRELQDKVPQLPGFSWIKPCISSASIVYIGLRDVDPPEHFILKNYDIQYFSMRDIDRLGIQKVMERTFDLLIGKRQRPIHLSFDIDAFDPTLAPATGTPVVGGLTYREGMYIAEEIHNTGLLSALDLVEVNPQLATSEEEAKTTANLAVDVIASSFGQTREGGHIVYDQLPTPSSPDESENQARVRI
# [7] = molecular target: T4, Proteasome subunit beta (Trypanosoma cruzi) (UniProt O96673); test: Trypanosoma cruzi proteasome chymotrypsin-like activity (TcProtChymo) assay.; also: in the data most compounds retested in dose-response had high values; type: functional; details: 9.37 µM
# T4 sequence (whole entry): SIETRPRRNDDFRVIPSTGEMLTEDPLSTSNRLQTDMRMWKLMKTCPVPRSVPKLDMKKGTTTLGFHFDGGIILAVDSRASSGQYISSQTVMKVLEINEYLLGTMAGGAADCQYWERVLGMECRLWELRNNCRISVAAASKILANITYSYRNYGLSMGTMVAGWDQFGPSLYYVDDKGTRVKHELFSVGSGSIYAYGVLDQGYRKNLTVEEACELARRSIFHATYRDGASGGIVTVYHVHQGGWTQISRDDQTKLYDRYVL
# Homo sapiens = organism: Homo sapiens; test: To identify inhibition of the IFN signalling (Jak-Stat) pathway via expression of an eGFP reporter gene under the control of an IFN-stimulated response element (ISRE) containing MxA promoter.; type: functional; details: 30 µM
# [8] = molecular target: Shiga toxin 2 (Escherichia coli O157:H7) (UniProt P09385+P09386); test: E. coli 0.157:H7 Shiga Toxin SOP - stx2 screening assay; type: functional; details: 30 µM
# [9] = molecular target: T5, Tyrosyl-tRNA synthetase, putative (Trypanosoma cruzi (strain CL Brener)) (UniProt Q4DSP6); test: Trypanosoma cruzi tyrosyl tRNA synthetase (TcYRS) _High Tyrosine SOP; type: functional; details: 30 µM; also: in the data most compounds retested in dose-response had high values
# T5 sequence (whole entry): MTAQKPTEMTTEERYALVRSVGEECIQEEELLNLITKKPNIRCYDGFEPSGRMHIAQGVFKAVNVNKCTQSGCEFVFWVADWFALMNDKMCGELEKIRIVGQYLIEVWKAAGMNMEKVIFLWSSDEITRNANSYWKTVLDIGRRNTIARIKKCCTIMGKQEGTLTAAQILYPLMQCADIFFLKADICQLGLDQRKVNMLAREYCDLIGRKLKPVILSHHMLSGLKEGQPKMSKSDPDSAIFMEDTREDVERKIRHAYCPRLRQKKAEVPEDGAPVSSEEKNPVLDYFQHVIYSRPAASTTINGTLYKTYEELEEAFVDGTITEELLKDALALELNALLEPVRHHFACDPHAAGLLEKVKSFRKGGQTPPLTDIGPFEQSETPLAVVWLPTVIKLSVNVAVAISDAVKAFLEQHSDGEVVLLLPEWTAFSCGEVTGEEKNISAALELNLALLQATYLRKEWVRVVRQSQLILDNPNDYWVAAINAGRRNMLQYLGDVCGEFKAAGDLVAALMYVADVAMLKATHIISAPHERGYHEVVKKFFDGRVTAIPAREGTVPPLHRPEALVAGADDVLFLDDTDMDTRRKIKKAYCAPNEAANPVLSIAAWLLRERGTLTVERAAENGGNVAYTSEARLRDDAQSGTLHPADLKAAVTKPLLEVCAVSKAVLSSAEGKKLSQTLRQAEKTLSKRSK
# [10] = molecular target: T5, Tyrosyl-tRNA synthetase, putative (Trypanosoma cruzi (strain CL Brener)); test: Trypanosoma cruzi tyrosyl tRNA synthetase (TcYRS) SOP; type: functional; details: 30 µM
# [11] = molecular target: Chromo domain-containing protein 1 (Saccharomyces cerevisiae (strain ATCC 204508 / S288c) (Baker's yeast)) (UniProt P32657); test: ScCHD-1 Enzyme Inhibition Assay; type: functional; details: 30 µM; also: in the data most compounds retested in dose-response had high values
# Sequence of Chromo domain-containing protein 1 (Saccharomyces cerevisiae (strain ATCC 204508 / S288c) (Baker's yeast)) (P32657 whole entry, the tested form may be a part): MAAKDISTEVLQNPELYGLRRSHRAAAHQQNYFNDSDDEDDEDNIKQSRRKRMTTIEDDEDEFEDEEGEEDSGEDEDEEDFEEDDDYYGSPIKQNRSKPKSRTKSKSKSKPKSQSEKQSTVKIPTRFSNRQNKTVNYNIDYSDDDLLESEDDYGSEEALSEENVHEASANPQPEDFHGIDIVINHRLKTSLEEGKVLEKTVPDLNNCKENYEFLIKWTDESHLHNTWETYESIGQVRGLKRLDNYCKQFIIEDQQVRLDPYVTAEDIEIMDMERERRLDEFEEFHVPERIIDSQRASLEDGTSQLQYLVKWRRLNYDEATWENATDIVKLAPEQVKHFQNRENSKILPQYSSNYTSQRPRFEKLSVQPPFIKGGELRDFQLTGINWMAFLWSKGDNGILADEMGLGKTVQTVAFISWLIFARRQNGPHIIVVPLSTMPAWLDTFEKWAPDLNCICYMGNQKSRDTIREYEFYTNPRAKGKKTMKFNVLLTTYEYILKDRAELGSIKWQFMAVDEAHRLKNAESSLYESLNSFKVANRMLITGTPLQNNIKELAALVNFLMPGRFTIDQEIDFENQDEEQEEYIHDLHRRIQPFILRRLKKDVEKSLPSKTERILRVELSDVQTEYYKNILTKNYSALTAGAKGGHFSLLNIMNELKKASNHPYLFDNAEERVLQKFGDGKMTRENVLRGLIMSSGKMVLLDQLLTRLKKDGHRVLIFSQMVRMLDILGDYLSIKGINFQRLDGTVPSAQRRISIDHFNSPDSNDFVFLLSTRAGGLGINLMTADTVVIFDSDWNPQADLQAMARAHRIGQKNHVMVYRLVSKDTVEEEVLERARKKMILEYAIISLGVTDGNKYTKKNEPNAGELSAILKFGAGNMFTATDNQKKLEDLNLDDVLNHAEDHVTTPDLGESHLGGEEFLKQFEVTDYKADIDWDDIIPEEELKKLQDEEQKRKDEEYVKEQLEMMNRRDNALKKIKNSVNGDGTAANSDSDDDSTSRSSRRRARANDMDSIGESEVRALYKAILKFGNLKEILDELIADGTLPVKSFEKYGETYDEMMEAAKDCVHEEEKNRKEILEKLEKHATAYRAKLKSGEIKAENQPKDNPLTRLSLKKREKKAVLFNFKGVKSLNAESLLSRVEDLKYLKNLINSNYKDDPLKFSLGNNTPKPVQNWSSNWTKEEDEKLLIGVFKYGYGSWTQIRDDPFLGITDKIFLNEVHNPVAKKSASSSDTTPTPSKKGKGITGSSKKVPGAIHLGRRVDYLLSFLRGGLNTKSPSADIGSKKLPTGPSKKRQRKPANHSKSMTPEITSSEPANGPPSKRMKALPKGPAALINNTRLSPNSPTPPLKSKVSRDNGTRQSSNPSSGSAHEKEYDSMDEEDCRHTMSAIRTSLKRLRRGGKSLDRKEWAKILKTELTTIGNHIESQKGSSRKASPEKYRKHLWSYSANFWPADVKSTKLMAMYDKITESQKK
# Sequence of Protein translocase subunit SecA (Escherichia coli (strain K12)) (P10408 whole entry): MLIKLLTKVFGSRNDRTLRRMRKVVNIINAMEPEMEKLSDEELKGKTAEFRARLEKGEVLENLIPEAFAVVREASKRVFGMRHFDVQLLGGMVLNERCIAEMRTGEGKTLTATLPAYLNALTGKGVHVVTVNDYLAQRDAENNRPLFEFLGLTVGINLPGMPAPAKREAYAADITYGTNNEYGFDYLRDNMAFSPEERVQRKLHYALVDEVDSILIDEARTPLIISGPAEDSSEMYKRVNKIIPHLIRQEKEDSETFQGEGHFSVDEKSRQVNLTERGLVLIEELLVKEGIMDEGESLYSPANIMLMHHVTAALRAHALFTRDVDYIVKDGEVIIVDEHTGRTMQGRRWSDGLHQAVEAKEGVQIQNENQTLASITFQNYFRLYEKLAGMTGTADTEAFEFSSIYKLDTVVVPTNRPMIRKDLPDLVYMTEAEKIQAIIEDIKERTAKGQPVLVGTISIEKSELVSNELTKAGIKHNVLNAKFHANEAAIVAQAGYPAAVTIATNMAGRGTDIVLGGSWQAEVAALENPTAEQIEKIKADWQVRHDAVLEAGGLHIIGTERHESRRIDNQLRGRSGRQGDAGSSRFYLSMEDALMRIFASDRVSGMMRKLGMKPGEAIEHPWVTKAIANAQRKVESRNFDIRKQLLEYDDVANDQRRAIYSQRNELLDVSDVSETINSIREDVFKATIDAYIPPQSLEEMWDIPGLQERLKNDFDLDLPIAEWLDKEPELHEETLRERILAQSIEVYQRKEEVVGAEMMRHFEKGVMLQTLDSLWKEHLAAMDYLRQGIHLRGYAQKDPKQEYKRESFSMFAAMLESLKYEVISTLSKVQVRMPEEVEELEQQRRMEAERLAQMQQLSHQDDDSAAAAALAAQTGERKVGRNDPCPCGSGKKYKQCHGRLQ
SMILES,Percent Effect [1],Percent Effect [2],Percent Effect [3],Percent Effect [4],Percent Effect [5],Percent Effect (Trypanosoma cruzi),Percent Effect [6],Percent Effect [7],Percent Effect (Homo sapiens),Percent Effect [8],Percent Effect [9],Percent Effect [10],Percent Effect [11]
Cc1ccccc1CC(C)NCc1c(C)nn(C)c1N1CCOCC1 (configuration not stated),-3.17%,-1.39%,-4.34%,-1.27%,-1.05%,5.93%,-2.21%,2.46%,-20.6%,16.3%,3.16%,2.56%,102%
O=C1NC2(CCNCC2)CC1c1cccnc1 (configuration not stated),-0.858%,10.7%,-1.51%,15.3%,-10.1%,-6.89%,2.1%,8.55%,13.1%,-1.63%,4.25%,8.97%,-2.26%
c1ccc(CN2C[C@@H]3CCCO[C@@H]3[C@H](Nc3ccccn3)C2)nc1,-6.38%,5.41%,3.79%,-2.17%,3.76%,0.88%,3.23%,8.15%,-12.7%,8.28%,6.45%,16.1%,-2.77%
COC[C@@H]1CCC[C@]12CN(Cc1cccc(C)n1)CCO2,2.73%,4%,3.92%,0.13%,-3.4%,-8.45%,0.528%,15.3%,9.81%,-43.1%,2.12%,2.56%,-8.43%
COc1cccc(CCNCc2c(C)nn(C)c2N(C)C)c1,-3.25%,10.5%,-2.61%,-2.73%,0.941%,-4.13%,-3.45%,13.4%,-20.1%,28.4%,3.43%,12.2%,-4.73%
CCOCC(O)CN1CCN(C(=O)Cc2ccccc2C)CC1 (configuration not stated),1.46%,13.2%,-3.28%,-1.09%,0.779%,-8.65%,8.43%,8.69%,20%,30.3%,0.49%,9.76%,-8.57%
c1ccc(CN2CC[C@H]3CO[C@H](CNc4ncccn4)[C@H]3C2)nc1,-2.49%,8%,-3.84%,2.38%,4.32%,-0.772%,-54.3%,9.74%,-5.93%,3.55%,2.08%,12.5%,-8.55%
Cn1cc(N2C(=O)CC[C@@H]3[C@H]2CCN3Cc2ccncc2)cn1,-1.29%,2.67%,-1.89%,-2.47%,5.41%,-0.193%,-56.1%,9.06%,-8.54%,-20.8%,5.21%,12.5%,-7.17%
O=C(COc1cccc(F)c1)N1C[C@@H](O)[C@H](N2CCCC2)C1,0.584%,4.05%,-0.878%,10.1%,2.64%,4.94%,0.696%,7.33%,-0.848%,-11.4%,0%,-3.9%,-18.1%

# Reference: ChEMBL document CHEMBL3988442, “University of Dundee, Small-Polar-MMV Screening Library” (2021)
